From PubChem BioAssay (NCATS)
Results filed as inconclusive are left out. Entries that show only a call come without a potency. Calls of active or inactive are those of the source. Calls follow the shape of the dose curve; as a rule, active = well fitted curve in the direction sought with a large enough effect; inconclusive = small, poorly fitted or top-dose-only effect, or another doubt; inactive = no such curve, though single readings can be large; an effect the other way counts as inactive or inconclusive. Non-standard residues stand in square brackets, D forms with d. Residues, ends and D or L forms follow the SMILES beside them. *: point of attachment. Nva = CCC[C@H](N)C(=O)O; Cbz = O=C(OCc1ccccc1)*

How the values were obtained:
[1] = target: Calcium and integrin-binding protein 1 (Homo sapiens) (UniProt Q99828); assay: Primary qHTS for Identification of Calcium Integrin Binding Protein 1 (CIB1) Competitor (AID 1508620);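 also: GST tagged CIB1 binding a fluorescein labelled alphaIIb integrin peptide tracer; top concentration of the series differs between compounds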
Sequence of Calcium and integrin-binding protein 1 (Homo sapiens) (Q99828 whole entry, looked up): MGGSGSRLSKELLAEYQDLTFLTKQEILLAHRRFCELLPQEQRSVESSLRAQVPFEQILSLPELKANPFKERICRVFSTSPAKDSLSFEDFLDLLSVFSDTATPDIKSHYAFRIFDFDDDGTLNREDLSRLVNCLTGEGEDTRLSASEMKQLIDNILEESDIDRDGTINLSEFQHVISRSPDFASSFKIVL
Outline: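 Fluorescence polarization competition: GST-tagged CIB1 (1 uM final) preincubated with compound 15 min at room temperature, then FITC-labelled alphaIIb peptide (100 nM final) added. After 15 min at room temperature, polarization read at Ex 480/Em 540.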

[2] = Primary qHTS for small molecule stabilizers of the endoplasmic reticulum resident proteome: Secreted ER Calcium Modulated Protein (SERCaMP) assay (AID 1508630)
Outline: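 The SH-SY5Y reporter protocol was run at 3 concentrations up to 38.3 uM (primary) or 11 concentrations (follow-up): 16 h compound, 100 nM thapsigargin for 4 h, then extracellular luciferase luminescence.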

| SMILES | Potency [1] | outcome [2] |
| --- | --- | --- |
| Cn1c(Nc2ccc(C(F)(F)F)cc2)nc2cc(Oc3ccnc(-c4ncc(C(F)(F)F)[nH]4)c3)ccc21 | inactive | inactive |
| O=C(C=CC#Cc1cccc(NS(=O)(=O)c2ccccc2)c1)NO | inactive | inactive |
| C[C@@H](Cc1cc2c(c(C(N)=O)c1)N(CCCO)CC2)NCCOc1ccccc1OCC(F)(F)F | inactive | inactive |
| CC(=O)N[C@@H]1[C@H](O[C@@H]2c3ccc(c(Cl)c3)Oc3cc4cc(c3O[C@H]3O[C@H](CO)[C@@H](O)[C@H](O)[C@H]3NC(=O)CCCCCCCC(C)C)Oc3ccc(cc3Cl)C[C@H]3NC(=O)[C@H](N)c5ccc(O)c(c5)Oc5cc(O)cc(c5)[C@H](NC3=O)C(=O)N[C@H]4C(=O)N[C@H]3C(=O)N[C@@H]2C(=O)N[C@@H](C(=O)O)c2cc(O)cc(O[C@H]4O[C@H](CO)[C@@H](O)[C@H](O)[C@H]4O)c2-c2cc3ccc2O)O[C@H](CO)[C@@H](O)[C@@H]1O | inactive | inactive |
| CC[C@H]1OC(=O)[C@H](C)[C@@H](O[C@H]2C[C@@](C)(OC)[C@@H](O)[C@H](C)O2)[C@H](C)[C@@H](O[C@@H]2O[C@H](C)C[C@H](N(C)C)[C@@H]2O)[C@](C)(OC)C[C@@H](C)C(=O)[C@H](C)[C@@H](O)[C@]1(C)O | inactive | inactive |
| COc1cc(C(=O)NC2CCN(C)CC2)ccc1Nc1ncc2c(n1)N(C1CCCC1)CCC(=O)N2C(C)C | inactive | inactive |
| CC(N[C@H]1CCCC[C@H]1NC(=O)c1ccc(Cl)cc1)c1cccc2ccccc12 (stereo partly drawn) | inactive | inactive |
| CCc1c(O)cc(O)c(C(=O)c2ccc(OCCN3CCOCC3)c(OC)c2)c1CC(=O)N(CCOC)CCOC | inactive | inactive |
| Cn1cnc2c(F)c(Nc3ccc(Br)cc3F)c(C(=O)NOCCO)cc21 | inactive | inactive |
| CC(C=CC=C(C)C=CC1=C(C)CCCC1(C)C)=CC=CC=C(C)C=CC=C(C)C=CC1=C(C)CCCC1(C)C | inactive | inactive |
| C[C@@]12C[C@@]3(O)O[C@@H](O1)[C@]1(COC(=O)c4ccccc4)[C@@H]3C[C@@]12O[C@@H]1O[C@H](CO)[C@@H](O)[C@H](O)[C@@H]1O | inactive | inactive |
| CN1CCc2c(c3ccccc3n2Cc2ccc(C(=O)NO)cc2)C1 | inactive | inactive |
| O=C(C=Cc1ccc(CN(CCO)CCc2c[nH]c3ccccc23)cc1)NO | inactive | inactive |
| COc1cc(C)c(C=CC(C)=CC=CC(C)=CC(=O)O)c(C)c1C | inactive | inactive |
| O=C(CCCCCCC(=O)Nc1cccnc1)NO | inactive | inactive |
| CC(=O)NCC(=O)N1[C@H]2CC[C@H]1c1cc(Nc3ncc(C(F)(F)F)c(NC4CCC4)n3)ccc12 | inactive | inactive |
| CC(C=CC(=O)NO)=C[C@@H](C)C(=O)c1ccc(N(C)C)cc1 | inactive | inactive |
| CCC[C@@H](C=O)NC(=O)[C@H](CC(C)C)NC(=O)[C@H](CC(C)C)NC(=O)OCc1ccccc1 (Cbz-Leu-Leu-[Nva]-aldehyde) | inactive | inactive |
| NC(=NCCCCCCN=C(N)N=C(N)Nc1ccc(Cl)cc1)N=C(N)Nc1ccc(Cl)cc1 | inactive | inactive |
| Cc1noc(-c2ccc(CSCCC(=O)O)cc2)c1NC(=O)OC(C)c1ccccc1Cl (stereo not drawn) | inactive | inactive |
| CS[C@H]1SC[C@@H]2C(=O)N(C)[C@H](C(C)C)C(=O)OC[C@H](NC(=O)c3cnc4ccccc4n3)C(=O)N[C@H](C)C(=O)N(C)[C@@H]1C(=O)N(C)[C@H](C(C)C)C(=O)OC[C@H](NC(=O)c1cnc3ccccc3n1)C(=O)N[C@H](C)C(=O)N2C | inactive | inactive |
| CC(C)(O)CC[C@@H](O)[C@](C)(O)[C@H]1CC[C@@]2(O)C3=CC(=O)[C@@H]4C[C@@H](O)[C@@H](O)C[C@]4(C)[C@@H]3CC[C@]12C | inactive | inactive |
| C[C@H]1O[C@H](O[C@H]2[C@H](O)[C@@H](O)[C@@H](O[C@H]3[C@H](O)[C@@H](O)C(O)O[C@H]3CO)O[C@H]2CO)[C@H](O)[C@@H](O)[C@H]1N[C@H]1C=C(CO)[C@@H](O)[C@H](O)[C@@H]1O (stereo partly drawn) | inactive | inactive |
| CCc1cc(C(C)=NOCc2ccc(C3CCCCC3)c(C(F)(F)F)c2)ccc1CN1CC(C(=O)O)C1 | inactive | inactive |
| CC(=O)OCC(=O)[C@@]1(O)CC[C@H]2[C@@H]3CCC4=CC(=O)CC[C@]4(C)[C@@H]3C(=O)C[C@@]21C | inactive | inactive |
| CO[C@@H]1[C@@H](O)[C@H](O)[C@@H](n2c3c(Cl)cccc3c3c4c(c5c6cccc(Cl)c6[nH]c5c32)C(=O)NC4=O)O[C@@H]1CO | inactive | inactive |
| Cc1cnc(NC(=O)Nc2cc(Br)c(C)cc2OC[C@@H]2CNCCO2)cn1 | inactive | inactive |
| O=C1c2c(O)cccc2[C@@H]([C@@H]2O[C@H](CO)[C@@H](O)[C@H](O)[C@H]2O)c2cc(CO)cc(O)c21 | inactive | inactive |
| Nc1ccc(C(=O)Nc2cccc(-c3nc(N4CCOCC4)c4oc5ncccc5c4n3)c2)cn1 | inactive | inactive |
